Compound activity deposited in PubChem by several laboratories.
Most compounds without a hit are left out; they make up all but 4.6% or so of the library.
tim23-1 inh = inhibits growth of tim23-1 mutant yeast; S. cerevisiae tim23-1 growth, BacTiter-Glo luminescence, 24 h; inhibition, % at 20 µM; 330,000 tested, 1.3% active;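 active = growth inhibition of the mutant yeast at or above 50%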;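 also: temperature-sensitive mutant grown at 25 °C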
SKKanGAS inh = blocks kanamycin growth of S. pyogenes SKKanGAS strain | BacTiter-Glo, 6 h | inhibition, % at 7.5 µM | 300,000 tested, 1.3% active | AID 1662;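 active = mean replicate score, as percent of positive control median, at least 50; inconclusive = mean below 50 but one replicate at or above 50; inactive = mean and every replicate below 50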;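 also: strain carries kanamycin resistance gene driven by streptokinase promoter and grows in 40 µg/ml kanamycin; loss of luminescence reflects streptokinase promoter inhibition or plain growth inhibition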
tim10-1 inh = tim10-1 yeast growth inhibition; S. cerevisiae tim10-1 ts strain growth, BacTiter-Glo, 24 h; inhibition, % at 20 µM; 330,000 tested, 2.2% active; AID 463190;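 active = inhibition of at least 40%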;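 also: mutant grown at 25 °C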
PfHsp90 yeast 2 = growth inhibition of yeast expressing Plasmodium Hsp90. S. cerevisiae expressing PfHsp90, BacTiter-Glo ATP, 48 h; yeast lacking PDR1 and PDR3 efflux regulators. inhibition, % at 9.4 µM. 310,000 tested, 0.32% active. AID 504621;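 active = every replicate shows inhibition above about 80%, whatever the replicate mean, limit read from the data; inconclusive = mean inhibition reaches the set limit but some replicate falls short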
NALP3 yeast inh = blocks the NALP3 inflammasome reconstituted in yeast; Yeast reconstituted NLRP3/ASC/caspase-1, beta-gal luminescence, 24 h; inhibition, % at 10 µM; 330,000 tested, 0.39% active;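 active = inhibition of 50% or more; inactive = inhibition below 50%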
TIM10 inh = growth inhibitors of TIM10 yeast strain; inhibition, % at 10 µM; 330,000 tested, 1.4% active; S. cerevisiae TIM10 strain growth, BacTiter-Glo luminescence, 24 h;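 active = inhibition of 40% or more at the single tested concentration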;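 also: wild-type TIM10 isogenic control strain grown at permissive 25 °C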
tim23-1 confirm = tim23-1 yeast growth inhibition, confirmed; shares compounds with tim23-1 inh; 4,400 tested, 83% active; inhibition, % at 20 µM; AID 463218; S. cerevisiae tim23-1 growth, BacTiter-Glo luminescence, 24 h;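 active = inhibition above about 39% in either of two replicate wells at 20 µM, limit read from the data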;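 also: temperature-sensitive tim23-1 mutant grown at 25 °C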
A number is an active result; - = inactive; ? = inconclusive; . = no result given.

SMILES | tim23-1 inh | SKKanGAS inh | tim10-1 inh | PfHsp90 yeast 2 | NALP3 yeast inh | TIM10 inh | tim23-1 confirm
O=Cc1cccc2ccc3cccc(C(=O)O)c3c12 | - | - | - | - | - | - | .
CCC(C(=O)O)P(=O)(c1ccc(Cl)cc1)c1ccc(Cl)cc1 (stereo not given) | - | - | - | - | - | - | .
COc1cc(OC)c(NC(=O)CN(C)S(=O)(=O)c2ccc3[nH]c(=O)oc3c2)cc1Cl | - | - | - | - | - | - | .
Cc1ccc(CNC(=O)Cn2cnc(S(=O)(=O)N3CCC(C)CC3)c2)o1 | - | - | - | - | - | - | .
CC(C)(C)c1ccc(OC(=O)c2cccnc2)cc1 | - | - | - | - | - | - | .
COc1ccc(C2CC(O)(c3ccccc3)Oc3cc(OC)cc(OC)c32)cc1 (stereo not given) | - | - | - | - | - | - | .
CC(C)Nc1nc(N)c(C(=O)C23CC4CC(CC(C4)C2)C3)s1 | 53 | - | - | - | - | - | 56
Cc1ccccc1NC(=O)c1sc(NC(=O)COc2ccccc2)c(C#N)c1C | - | - | - | - | - | - | .
Cc1cc2c3c(c1)C(C)CC(C)(C)N3C(=O)C2=O (stereo not given) | 53 | - | - | - | - | - | 55
COc1ccc(-c2csc(NCCc3nc4cc(C(=O)NCCCO)ccc4n3Cc3ccc(C)cc3)n2)cc1 | - | - | - | . | - | - | .
CCOc1nc2ccccc2cc1C=O | 72 | - | - | - | - | - | 59
CCOC(=O)Nc1sc2nc(C)cc(C)c2c1-n1cccc1 | 50.7 | - | - | . | - | - | -
N=c1c2c(-c3ccccc3)c(-c3ccccc3)n(Cc3ccco3)c2ncn1Cc1ccco1 | 66 | - | - | - | - | - | 44
CC1CCCC(C)N1C(=O)COC(=O)c1cc(=O)[nH]c2ccccc12 (stereo not given) | - | . | - | - | - | - | .
O=C(O)c1cc(Cl)c(Cl)cc1C(=O)NCc1ccco1 | - | - | - | - | - | - | .
O=C(C1CCCN(S(=O)(=O)c2cc(Cl)ccc2Cl)C1)N1CCOCC1 (stereo not given) | - | - | - | - | - | - | .
S=C(NCCc1cccc(Cl)c1)NCc1ccccc1 | 56 | . | - | - | - | - | -
Oc1ccc2ccccc2c1/C=N/c1nccs1 | 57.3 | - | - | . | - | - | 59.8
O=Cc1cccc(OCc2cccc3ccccc23)c1 | 57.5 | - | - | - | - | - | -
COc1ccccc1CNC(=O)c1cc(C(=O)CC(C)C)c[nH]1 | - | - | - | - | - | - | .
Cc1nc(Nc2ccc(O)cc2)c2c3c(sc2n1)CCCC3 | 52 | - | - | - | - | - | 45
Cc1nc(Nc2ccccc2)sc1C(=O)c1ccccc1 | - | - | - | - | - | - | .
CN(C)CCCN1C(=O)c2cccc3c(Br)ccc(c23)C1=O | 62 | - | - | - | - | - | 71
O=C(CSc1nc2nn(-c3ccccc3)c(=O)c-2c2n1CCCCC2)Nc1cccc(F)c1 | - | . | - | - | - | - | .
O=C(c1cc2cc(F)ccc2[nH]1)N1CCN(c2cccc(Cl)c2)CC1 | - | - | - | - | - | - | .
SMILES | tim23-1 inh | SKKanGAS inh | tim10-1 inh | PfHsp90 yeast 2 | NALP3 yeast inh | TIM10 inh | tim23-1 confirm
CCOc1ccc(/C=C/C(=O)c2c(O)c3ccccc3oc2=O)cc1 | 76.0 | - | - | - | - | - | -
O=C(c1ccco1)N1CCN(C(=S)Nc2cccc([N+](=O)[O-])c2)CC1 | - | - | - | - | - | - | .
CSC(SC)=C(C#N)C(=O)c1ccccc1 | 80.2 | - | - | - | - | - | 84.6
COc1cccc(NC(=O)c2cc3cccc(OC)c3o/c2=N\O)c1 | 58 | - | - | . | - | - | 47
O=C(NNC(=O)c1ccc(Cl)cc1Cl)Nc1ccccc1 | - | - | - | - | - | - | .
CCOc1ccc(-c2nc(N)ncc2Oc2ccc(OC)cc2)c(O)c1 | 56 | - | - | - | - | - | 62
CCOC(=O)NN1C(=O)c2ccccc2NC1c1ccc(OC)cc1OC (stereo not given) | - | - | - | - | - | - | .
Cc1c(/C=N\NC(=O)C2COc3ccccc3O2)c2ccccc2n1C (stereo not given) | . | - | . | - | . | . | .
NC(N)=N/N=C/c1ccc(OCc2ccccc2)c(OCc2ccccc2)c1 | 60 | ? | - | - | - | - | 49
COc1ccc(-c2cc(-c3ccccc3)n[nH]2)c(O)c1 | 69 | - | - | - | - | - | 57
COc1cc(/C=N/NC(=O)c2ccc(N)cc2)ccc1OC(=O)c1cccc(C)c1 | 65 | - | - | - | - | - | 73
CCn1c(/C=N/c2nc3ccccc3n2C)nc2ccccc21 | 55.9 | - | - | - | - | - | 42.1
NC(=S)NNc1cccc(Cl)c1 | 60 | - | - | - | - | - | 61
COc1ccccc1NC(=O)c1ccc(NC(=O)C2CC2C)cc1 (stereo not given) | 52 | . | - | - | - | - | 48
CCCCN(C(=O)c1ccc2c(c1)OCCO2)c1c(N)n(CCCC)c(=O)[nH]c1=O | 58.5 | - | - | - | - | - | 56.8
COc1ccc(C(=O)Nc2ccccc2-c2nnn(CC(=O)N3CCOCC3)n2)cc1 | - | - | - | . | - | - | .
Nn1cnnc1N/N=C/c1cc(Br)cc(Br)c1O | 57 | ? | - | - | - | - | 60
Cc1ccc(NC(=S)N2CCN(S(=O)(=O)c3ccccc3)CC2)cc1C | - | . | - | - | - | - | .
COc1ccc(-c2n[nH]c(C)c2-c2cscn2)c(O)c1 | - | - | - | - | - | - | .
O=C(COC(=O)CC1CCCC1)Nc1ccc(Cl)cn1 | 59.5 | . | - | - | - | - | 55.4
CCOc1cc2c3c(c1)C(C)=CC(C)(C)N3C(=O)C2=O | 56 | - | - | - | - | - | 56
Cc1ccc(C(=O)O/N=C(\N)c2ccccn2)c(Cl)c1 | 51 | - | - | - | - | - | 54
Nc1ncnc2c1ncn2[C@@H]1O[C@H](CO)C[C@@H]1O | 56 | - | - | . | - | - | 59
Cc1cc(C(=O)CN2C(=O)C(=O)N(Cc3ccccc3)C2=O)c(C)n1-c1ccc2c(c1)OCCO2 | - | - | - | - | - | - | .
CSC1=N/C(=C\c2ccccc2F)C(=O)S1 | 52 | - | - | - | - | - | 51
SMILES | tim23-1 inh | SKKanGAS inh | tim10-1 inh | PfHsp90 yeast 2 | NALP3 yeast inh | TIM10 inh | tim23-1 confirm
C=CCc1ccccc1OCC(=O)N/N=C/c1ccc(OC(C)=O)cc1OC(C)=O | 63 | - | - | - | - | - | 55
COC(=O)c1sccc1NC(=S)NCc1ccc(Cl)cc1 | 61.7 | - | - | - | - | - | 53.3
O=C(NP(=O)(N1CCCC1)N1CCCC1)C1=C(N2CCOCC2)/C(=C/c2cccc([N+](=O)[O-])c2)CC1 | - | - | - | - | - | - | .
O=C1NCCOC(=O)[C@H](Cc2ccc(F)cc2)C/C=C\C[C@@H]1CC(=O)N(CCO)Cc1ccccc1 | - | . | - | - | - | - | .
O=C(N/N=C/c1coc2ccc(Cl)cc2c1=O)c1ccncc1 | 66 | - | - | - | - | - | 56
COc1ccc(N=N/C(=C\O)C(=O)c2ccco2)cc1 | 50 | - | - | - | - | - | 58
C=CCn1c2ccccc2c(=O)c2cc(C#CC3(O)CCCCC3)ccc21 | - | - | - | - | - | - | .
